Source: paper PMC7862700, “An all-to-all approach to the identification of sequence-specific readers for epigenetic DNA modifications on cytosine”

What was measured:
Experiment in all cases: DAPPL (digital affinity profiling via proximity ligation, sequencing); 10 mM Tris-HCl pH 7.5, 50 mM NaCl, 1 mM DTT, 4% glycerol, room temperature, 30 min; GST-TFs on glutathione beads, 16-mer random dsDNA library, 0.1% formaldehyde crosslink after washing; high values mean tight binding
FEV = target: T1, FEV (Homo sapiens, UniProt Q99581 1-238); settings: protein: recombinant; tags: N-terminal GST; dsDNA, one strand shown
T1 sequence: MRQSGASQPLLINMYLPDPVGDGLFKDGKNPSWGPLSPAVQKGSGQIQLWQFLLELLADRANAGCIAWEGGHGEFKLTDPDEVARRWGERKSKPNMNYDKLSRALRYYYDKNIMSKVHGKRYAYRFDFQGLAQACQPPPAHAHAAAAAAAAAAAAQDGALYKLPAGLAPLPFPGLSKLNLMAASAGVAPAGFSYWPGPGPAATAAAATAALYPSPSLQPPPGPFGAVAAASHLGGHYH
Outline: (§1)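 Yeast served to express human transcription factors as GST fusions, which were then captured on glutathione beads and labelled with DNA barcodes. Pooled with a tag-only sample, they were incubated with 200 nmole of a 16-mer random double-stranded DNA library for 30 min at room temperature in Tris/NaCl/DTT/glycerol buffer, washed, crosslinked with 0.1% formaldehyde, ligated by proximity, amplified by PCR and sequenced. Dividing each hexamer's read frequency for a factor by its frequency for the tag-only sample gives the binding signal.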

ETV5 = ETV5 (Homo sapiens, UniProt P41161 1-510); settings: protein: recombinant; tags: N-terminal GST; dsDNA, one strand shown
Outline: as §1

HSF1 = HSF1 (Homo sapiens, UniProt Q00613 1-529); settings: protein: recombinant; tags: N-terminal GST; chain copies: 3; dsDNA, one strand shown
Outline: as §1

SPIC = target: T2, SPIC (Homo sapiens, UniProt Q8N5J4 1-248); settings: protein: recombinant; tags: N-terminal GST; dsDNA, one strand shown
T2 sequence: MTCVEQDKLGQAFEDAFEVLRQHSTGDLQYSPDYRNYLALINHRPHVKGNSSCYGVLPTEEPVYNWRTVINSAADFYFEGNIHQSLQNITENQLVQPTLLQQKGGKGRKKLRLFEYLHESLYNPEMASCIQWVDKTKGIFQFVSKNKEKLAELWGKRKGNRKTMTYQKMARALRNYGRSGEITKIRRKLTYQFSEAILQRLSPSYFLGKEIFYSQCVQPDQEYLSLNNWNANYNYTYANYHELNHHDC
Outline: as §1

ELF4 = ELF4 (Homo sapiens, UniProt Q99607 1-663); settings: protein: recombinant; tags: N-terminal GST; dsDNA, one strand shown
Outline: as §1

ELK4 = target: T3, ELK4 (Homo sapiens, UniProt P28324-2 1-405); settings: protein: recombinant; tags: N-terminal GST; dsDNA, one strand shown
T3 sequence: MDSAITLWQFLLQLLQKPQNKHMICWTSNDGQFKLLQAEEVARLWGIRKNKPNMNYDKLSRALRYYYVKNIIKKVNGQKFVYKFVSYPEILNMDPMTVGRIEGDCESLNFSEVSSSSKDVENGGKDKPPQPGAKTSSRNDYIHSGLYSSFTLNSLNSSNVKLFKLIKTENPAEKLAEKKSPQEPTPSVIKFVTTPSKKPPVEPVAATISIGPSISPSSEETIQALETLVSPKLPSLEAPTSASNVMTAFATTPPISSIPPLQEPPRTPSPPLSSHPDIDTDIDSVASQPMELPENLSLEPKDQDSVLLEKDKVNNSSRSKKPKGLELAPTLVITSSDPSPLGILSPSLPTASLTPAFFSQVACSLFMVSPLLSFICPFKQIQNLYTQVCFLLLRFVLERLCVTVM
Outline: as §1

ETV2 = target: T4, ETV2 (Homo sapiens, UniProt O00321 1-342); settings: protein: recombinant; tags: N-terminal GST; dsDNA, one strand shown
T4 sequence: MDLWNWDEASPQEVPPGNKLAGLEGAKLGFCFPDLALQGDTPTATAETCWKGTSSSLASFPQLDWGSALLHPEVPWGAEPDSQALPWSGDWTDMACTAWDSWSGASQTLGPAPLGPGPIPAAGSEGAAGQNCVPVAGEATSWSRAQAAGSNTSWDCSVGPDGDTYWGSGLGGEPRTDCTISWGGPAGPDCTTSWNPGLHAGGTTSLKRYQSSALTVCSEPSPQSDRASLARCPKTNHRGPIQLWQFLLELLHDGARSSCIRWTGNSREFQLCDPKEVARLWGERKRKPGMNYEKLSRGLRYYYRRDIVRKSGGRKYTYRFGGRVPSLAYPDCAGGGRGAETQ
Outline: as §1

ELF3 = target: T5, ELF3 (Homo sapiens, UniProt P78545 1-371); settings: protein: recombinant; tags: N-terminal GST; dsDNA, one strand shown
T5 sequence: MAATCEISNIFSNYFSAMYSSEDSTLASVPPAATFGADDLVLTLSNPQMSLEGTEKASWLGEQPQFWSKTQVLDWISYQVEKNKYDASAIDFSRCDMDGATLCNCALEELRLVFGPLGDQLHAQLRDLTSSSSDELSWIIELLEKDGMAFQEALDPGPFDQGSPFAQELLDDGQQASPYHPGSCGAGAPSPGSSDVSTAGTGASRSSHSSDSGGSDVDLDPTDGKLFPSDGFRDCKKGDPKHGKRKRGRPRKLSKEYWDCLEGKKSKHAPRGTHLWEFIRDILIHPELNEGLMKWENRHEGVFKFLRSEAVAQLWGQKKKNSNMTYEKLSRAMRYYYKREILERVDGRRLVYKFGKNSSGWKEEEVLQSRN
Outline: as §1

CRX = CRX (Homo sapiens, UniProt O43186 1-299); settings: protein: recombinant; tags: N-terminal GST; dsDNA, one strand shown
Outline: as §1

ETV1 = ETV1 (Homo sapiens, UniProt P50549 1-477); settings: protein: recombinant; tags: N-terminal GST; dsDNA, one strand shown
Outline: as §1

ERF = target: T6, ERF (Homo sapiens, UniProt P50548 1-548); settings: protein: recombinant; tags: N-terminal GST; dsDNA, one strand shown
T6 sequence: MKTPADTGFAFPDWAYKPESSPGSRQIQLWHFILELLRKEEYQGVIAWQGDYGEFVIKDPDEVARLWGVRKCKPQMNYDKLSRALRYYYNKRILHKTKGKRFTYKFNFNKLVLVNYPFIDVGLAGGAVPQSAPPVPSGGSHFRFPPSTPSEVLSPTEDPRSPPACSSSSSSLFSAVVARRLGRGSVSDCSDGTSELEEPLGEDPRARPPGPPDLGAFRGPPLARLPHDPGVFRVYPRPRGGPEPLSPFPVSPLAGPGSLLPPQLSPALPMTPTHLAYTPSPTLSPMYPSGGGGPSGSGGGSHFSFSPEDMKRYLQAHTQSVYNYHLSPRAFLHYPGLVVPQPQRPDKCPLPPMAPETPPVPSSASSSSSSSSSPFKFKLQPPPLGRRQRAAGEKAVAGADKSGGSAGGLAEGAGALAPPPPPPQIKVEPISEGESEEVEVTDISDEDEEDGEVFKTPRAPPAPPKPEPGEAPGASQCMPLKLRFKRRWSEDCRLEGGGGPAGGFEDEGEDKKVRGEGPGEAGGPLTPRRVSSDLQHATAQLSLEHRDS
Outline: as §1

ETV3L = target: T7, ETV3L (Homo sapiens, UniProt Q6ZN32 1-361); settings: protein: recombinant; tags: N-terminal GST; dsDNA, one strand shown
T7 sequence: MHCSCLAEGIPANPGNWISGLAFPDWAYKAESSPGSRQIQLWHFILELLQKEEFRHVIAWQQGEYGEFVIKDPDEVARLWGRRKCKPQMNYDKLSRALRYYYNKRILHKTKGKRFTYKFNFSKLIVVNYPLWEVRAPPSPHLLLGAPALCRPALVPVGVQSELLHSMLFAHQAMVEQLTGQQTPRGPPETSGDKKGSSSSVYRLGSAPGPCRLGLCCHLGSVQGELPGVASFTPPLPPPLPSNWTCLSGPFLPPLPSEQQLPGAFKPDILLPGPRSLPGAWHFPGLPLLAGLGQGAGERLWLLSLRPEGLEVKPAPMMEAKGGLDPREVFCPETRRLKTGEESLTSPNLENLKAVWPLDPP
Outline: as §1

ETS2 = target: T8, ETS2 (Homo sapiens, UniProt P15036 1-469); settings: protein: recombinant; tags: N-terminal GST; dsDNA, one strand shown
T8 sequence: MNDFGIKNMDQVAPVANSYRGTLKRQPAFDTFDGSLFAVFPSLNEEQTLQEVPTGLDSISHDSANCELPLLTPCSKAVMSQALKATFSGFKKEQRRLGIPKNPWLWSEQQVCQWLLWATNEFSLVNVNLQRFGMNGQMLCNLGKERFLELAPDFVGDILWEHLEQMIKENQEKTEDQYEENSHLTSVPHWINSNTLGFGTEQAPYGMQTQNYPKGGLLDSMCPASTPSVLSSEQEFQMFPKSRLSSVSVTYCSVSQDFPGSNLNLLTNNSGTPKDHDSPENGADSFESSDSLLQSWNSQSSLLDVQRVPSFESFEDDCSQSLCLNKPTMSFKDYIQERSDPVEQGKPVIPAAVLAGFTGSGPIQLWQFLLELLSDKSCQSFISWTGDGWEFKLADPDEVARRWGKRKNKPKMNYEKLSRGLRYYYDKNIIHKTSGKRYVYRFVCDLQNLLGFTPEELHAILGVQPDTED
Outline: as §1

SPDEF = target: T9, SPDEF (Homo sapiens, UniProt O95238 1-335); settings: protein: recombinant; tags: N-terminal GST; dsDNA, one strand shown
T9 sequence: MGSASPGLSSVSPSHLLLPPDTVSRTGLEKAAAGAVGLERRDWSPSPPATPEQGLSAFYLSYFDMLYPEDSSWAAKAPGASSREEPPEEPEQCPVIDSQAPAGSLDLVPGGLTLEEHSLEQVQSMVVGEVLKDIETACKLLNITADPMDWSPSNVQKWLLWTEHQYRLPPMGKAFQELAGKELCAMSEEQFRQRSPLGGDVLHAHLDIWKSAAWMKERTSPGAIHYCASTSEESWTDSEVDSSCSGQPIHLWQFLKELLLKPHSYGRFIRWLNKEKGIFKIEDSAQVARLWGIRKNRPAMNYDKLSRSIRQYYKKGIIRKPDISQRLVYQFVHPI
Outline: as §1

ETV7 = target: T10, ETV7 (Homo sapiens, UniProt Q9Y603 1-341); settings: protein: recombinant; tags: N-terminal GST; dsDNA, one strand shown
T10 sequence: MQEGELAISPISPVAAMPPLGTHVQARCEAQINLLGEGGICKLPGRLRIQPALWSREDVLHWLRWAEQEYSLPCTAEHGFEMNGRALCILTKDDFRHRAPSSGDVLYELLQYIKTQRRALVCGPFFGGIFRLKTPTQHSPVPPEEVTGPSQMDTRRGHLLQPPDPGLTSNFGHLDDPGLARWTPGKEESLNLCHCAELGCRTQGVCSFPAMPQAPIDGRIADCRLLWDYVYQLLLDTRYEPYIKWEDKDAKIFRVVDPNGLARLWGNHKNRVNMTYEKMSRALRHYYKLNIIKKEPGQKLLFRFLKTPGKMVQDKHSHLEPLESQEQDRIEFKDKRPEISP
Outline: as §1

ELF5 = target: T11, ELF5 (Homo sapiens, UniProt Q9UKW6-2 1-255); settings: protein: recombinant; tags: N-terminal GST; dsDNA, one strand shown
T11 sequence: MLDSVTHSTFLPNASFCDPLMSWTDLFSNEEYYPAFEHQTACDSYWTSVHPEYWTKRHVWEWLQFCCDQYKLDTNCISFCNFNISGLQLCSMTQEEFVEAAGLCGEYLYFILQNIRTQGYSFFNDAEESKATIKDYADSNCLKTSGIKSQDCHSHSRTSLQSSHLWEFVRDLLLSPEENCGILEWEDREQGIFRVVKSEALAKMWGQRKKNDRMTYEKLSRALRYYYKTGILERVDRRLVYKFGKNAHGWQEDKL
Outline: as §1

ETV3 = target: T12, ETV3 (Homo sapiens, UniProt P41162-2 1-143); settings: protein: recombinant; tags: N-terminal GST; dsDNA, one strand shown
T12 sequence: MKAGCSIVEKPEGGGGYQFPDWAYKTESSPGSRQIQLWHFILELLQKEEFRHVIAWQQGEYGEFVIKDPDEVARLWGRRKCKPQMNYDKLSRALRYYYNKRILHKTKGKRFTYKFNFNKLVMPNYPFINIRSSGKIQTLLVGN
Outline: as §1

ETV6 = ETV6 (Homo sapiens, UniProt P41212 1-452); settings: protein: recombinant; tags: N-terminal GST; dsDNA, one strand shown
Outline: as §1

Sequence of ETV1 (P50549 whole entry): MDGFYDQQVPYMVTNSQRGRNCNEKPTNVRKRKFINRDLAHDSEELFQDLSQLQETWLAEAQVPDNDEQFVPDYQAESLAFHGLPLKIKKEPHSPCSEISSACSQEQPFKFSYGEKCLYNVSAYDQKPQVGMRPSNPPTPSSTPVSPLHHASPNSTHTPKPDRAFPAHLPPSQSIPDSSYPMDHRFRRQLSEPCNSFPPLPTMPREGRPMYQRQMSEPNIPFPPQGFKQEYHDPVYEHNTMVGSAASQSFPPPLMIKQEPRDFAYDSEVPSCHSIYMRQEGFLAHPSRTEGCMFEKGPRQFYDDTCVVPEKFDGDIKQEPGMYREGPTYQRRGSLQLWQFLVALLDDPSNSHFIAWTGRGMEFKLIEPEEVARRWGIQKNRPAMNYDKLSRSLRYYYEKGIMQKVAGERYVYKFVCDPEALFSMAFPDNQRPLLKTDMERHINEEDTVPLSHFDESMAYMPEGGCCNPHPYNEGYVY
Sequence of ELF4 (Q99607 whole entry): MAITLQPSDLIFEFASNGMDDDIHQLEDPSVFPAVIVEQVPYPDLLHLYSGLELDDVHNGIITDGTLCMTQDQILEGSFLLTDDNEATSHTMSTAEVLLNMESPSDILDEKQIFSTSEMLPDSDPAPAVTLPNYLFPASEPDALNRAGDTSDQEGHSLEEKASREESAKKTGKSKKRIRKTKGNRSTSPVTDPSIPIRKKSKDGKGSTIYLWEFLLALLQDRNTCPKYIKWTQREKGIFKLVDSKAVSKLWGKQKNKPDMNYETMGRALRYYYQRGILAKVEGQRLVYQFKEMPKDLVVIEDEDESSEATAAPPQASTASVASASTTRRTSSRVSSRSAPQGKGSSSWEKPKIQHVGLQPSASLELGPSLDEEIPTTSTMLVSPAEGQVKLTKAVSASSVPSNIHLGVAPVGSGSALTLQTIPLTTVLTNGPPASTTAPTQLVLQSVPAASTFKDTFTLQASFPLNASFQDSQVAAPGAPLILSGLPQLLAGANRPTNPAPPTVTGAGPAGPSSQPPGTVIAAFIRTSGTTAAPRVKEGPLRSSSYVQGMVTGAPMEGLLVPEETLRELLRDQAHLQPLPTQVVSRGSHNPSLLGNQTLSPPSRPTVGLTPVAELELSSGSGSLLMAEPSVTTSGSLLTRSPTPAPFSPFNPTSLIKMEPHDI
Sequence of ETV5 (P41161 whole entry): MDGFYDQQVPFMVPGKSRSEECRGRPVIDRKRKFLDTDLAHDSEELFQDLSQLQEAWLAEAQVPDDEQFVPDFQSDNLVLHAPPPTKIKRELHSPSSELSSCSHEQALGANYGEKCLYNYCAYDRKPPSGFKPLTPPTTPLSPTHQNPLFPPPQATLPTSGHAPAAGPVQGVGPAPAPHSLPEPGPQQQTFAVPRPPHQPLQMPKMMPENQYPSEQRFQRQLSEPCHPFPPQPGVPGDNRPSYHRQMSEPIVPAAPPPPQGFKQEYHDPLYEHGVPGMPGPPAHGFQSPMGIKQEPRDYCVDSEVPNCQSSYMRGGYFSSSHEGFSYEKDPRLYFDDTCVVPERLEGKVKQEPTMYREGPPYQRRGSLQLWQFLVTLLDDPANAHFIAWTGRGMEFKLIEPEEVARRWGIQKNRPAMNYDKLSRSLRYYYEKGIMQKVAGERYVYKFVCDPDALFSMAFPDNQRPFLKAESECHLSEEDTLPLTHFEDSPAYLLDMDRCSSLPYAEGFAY
Sequence of HSF1 (Q00613 whole entry): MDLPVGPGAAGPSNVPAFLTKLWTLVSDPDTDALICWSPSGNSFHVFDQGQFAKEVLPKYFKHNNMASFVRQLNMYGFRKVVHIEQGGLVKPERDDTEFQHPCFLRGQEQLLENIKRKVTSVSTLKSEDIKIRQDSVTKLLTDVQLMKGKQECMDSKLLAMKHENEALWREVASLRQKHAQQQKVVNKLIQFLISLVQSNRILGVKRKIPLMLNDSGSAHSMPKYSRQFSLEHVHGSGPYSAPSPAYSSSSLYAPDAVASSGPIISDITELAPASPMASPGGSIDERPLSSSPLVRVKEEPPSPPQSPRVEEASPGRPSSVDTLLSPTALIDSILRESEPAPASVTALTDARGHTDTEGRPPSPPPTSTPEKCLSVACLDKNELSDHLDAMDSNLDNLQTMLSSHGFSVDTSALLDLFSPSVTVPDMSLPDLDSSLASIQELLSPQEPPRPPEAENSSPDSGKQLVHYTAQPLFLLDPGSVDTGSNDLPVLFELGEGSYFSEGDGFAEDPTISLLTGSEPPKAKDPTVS
Sequence of ETV6 (P41212 whole entry): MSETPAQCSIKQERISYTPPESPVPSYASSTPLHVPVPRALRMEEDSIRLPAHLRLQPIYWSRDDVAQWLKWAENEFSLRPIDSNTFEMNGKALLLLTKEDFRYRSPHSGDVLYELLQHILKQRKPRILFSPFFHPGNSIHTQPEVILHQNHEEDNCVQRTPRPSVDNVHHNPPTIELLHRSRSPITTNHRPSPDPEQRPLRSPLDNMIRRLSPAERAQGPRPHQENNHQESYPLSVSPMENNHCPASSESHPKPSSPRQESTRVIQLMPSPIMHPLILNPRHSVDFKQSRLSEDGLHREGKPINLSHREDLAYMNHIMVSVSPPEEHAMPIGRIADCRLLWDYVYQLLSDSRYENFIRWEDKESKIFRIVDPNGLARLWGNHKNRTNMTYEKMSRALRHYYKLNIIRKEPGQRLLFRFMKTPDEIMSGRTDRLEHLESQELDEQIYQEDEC
Sequence of CRX (O43186 whole entry): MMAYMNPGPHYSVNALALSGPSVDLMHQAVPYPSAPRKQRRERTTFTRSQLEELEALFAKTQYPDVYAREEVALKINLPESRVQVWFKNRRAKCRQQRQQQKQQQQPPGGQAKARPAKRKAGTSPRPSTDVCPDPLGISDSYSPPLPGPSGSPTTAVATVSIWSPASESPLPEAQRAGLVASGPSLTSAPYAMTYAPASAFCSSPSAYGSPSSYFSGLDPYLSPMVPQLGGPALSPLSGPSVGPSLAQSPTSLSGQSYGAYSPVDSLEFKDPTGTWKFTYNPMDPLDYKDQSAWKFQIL

Sequence: TTTCAC
- binding signal (FEV): 1.37 fold enrichment (6-mer frequency, TF over GST control)
- binding signal (ETV5): 1.37 fold enrichment (6-mer frequency, TF over GST control)
- binding signal (HSF1): 1.23 fold enrichment (6-mer frequency, TF over GST control)
- binding signal (SPIC): 1.17 fold enrichment (6-mer frequency, TF over GST control)
- binding signal (ELF4): 1.43 fold enrichment (6-mer frequency, TF over GST control)
- binding signal (ELK4): 1.52 fold enrichment (6-mer frequency, TF over GST control)
- binding signal (ETV2): 1.35 fold enrichment (6-mer frequency, TF over GST control)
- binding signal (ELF3): 1.26 fold enrichment (6-mer frequency, TF over GST control)
- binding signal (CRX): 1.14 fold enrichment (6-mer frequency, TF over GST control)
- binding signal (ETV1): 1.42 fold enrichment (6-mer frequency, TF over GST control)
- binding signal (ERF): 1.44 fold enrichment (6-mer frequency, TF over GST control)
- binding signal (ETV3L): 1.36 fold enrichment (6-mer frequency, TF over GST control)
- binding signal (ETS2): 1.32 fold enrichment (6-mer frequency, TF over GST control)
- binding signal (SPDEF): 1.33 fold enrichment (6-mer frequency, TF over GST control)
- binding signal (ETV7): 1.4 fold enrichment (6-mer frequency, TF over GST control)
- binding signal (ELF5): 1.42 fold enrichment (6-mer frequency, TF over GST control)
- binding signal (ETV3): 1.32 fold enrichment (6-mer frequency, TF over GST control)
- binding signal (ETV6): 1.3 fold enrichment (6-mer frequency, TF over GST control)
